Data published in the supplement of paper PMC10338343.
± gives the standard deviation.

Each sequence was assayed on MILI (PIWIL2) piRISC loaded with L1MC piRNA (26 nt) (assay: pre-steady-state target cleavage rate (min^-1); guide: L1MC piRNA 5'p-UAACUAAAUACUAUGCAAGCUGUAGG; MIWI and MILI are mouse PIWI proteins and EfPiwi is from a freshwater sponge; tags in brackets are library labels; higher = faster piRNA-guided slicing of the target). Details: auxiliary factor: 500 nM mouse GTSF1.
How it was run: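 A burst-and-steady-state fit was used to obtain the pre-steady-state cleavage rate. The input data were sequencing reads of uncleaved targets, normalised to depth and to weakly complementary targets, from a […] transcribed, DNA-blocked target RNA library mixed with 1 nM active affinity-purified piRISC holding one synthetic guide, with or without 500 nM GTSF1 partner protein, in HEPES–potassium acetate buffer at 33 °C for 0–8 or 0–960 min. Three trials were pooled and k3 was capped at 0.0001 min^-1.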
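Also: 1 nM active piRISC with 0.1 nM target library at 33 °C single turnover.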

Sequence | pre-steady-state target cleavage rate
UCCUGGAUCAGCUUGCAUAGUAUUUACAAA | 0.105 ± 0.021
UCCUGGAUCAGCUACCAUAGUAUUUAGUUA | 0.145 ± 0.014
UCCUGGUUCAGCUUGCAAAGUAUUUAGUUA | 0.137 ± 0.018
UCCUGUUACAGCUUGCAUAGUAUUUAGUUA | 0.328 ± 0.018
UCCUGGAUCAGCUUGAAUAGUAUUUAGUUA | 0.247 ± 0.017
UCCUGGAUGUGCUGCAUAGUAUUUAGUUA | 0.0672 ± 0.009
UCCUGGUACAGCUUCGCAUAGUAUUUAGUUA | 0.274 ± 0.021
UCCUCCUACAGCUUGGAUAGUAUUAAGUUA | 0.134 ± 0.017
UCCUCCUACAGCUUGCAUAGUAUUCAGUUA | 0.229 ± 0.034
UCCUGGUACAGCUUGCAUAGUAUUUAGUA | 0.226 ± 0.031
UCCUGGAUCAUGCUUGCAUAGUAUUUAGUUA | 0.18 ± 0.019
UCCUGCUACACCUUGCAUAGUAUUUAGUUA | 0.214 ± 0.018
UCCUGGAACAGCUUGCUUAGUAAUUAGUUA | 0.213 ± 0.019
UCCUCCUUCAGCUUGGAUAGUAUUUAGUUA | 0.242 ± 0.015
UCCUGGUACAGGAUGCAUAGUAUUUAGUAA | 0.172 ± 0.021
UCCUGGUACAGCUUGCAUAGUUAUUAGUUA | 0.0387 ± 0.015
UCCUGGAACAGUUUGCAUAGUAUUUAGUUA | 0.285 ± 0.014
UCCUGGAUGUGCGUGCAUAGUAUUUAGUUA | 0.107 ± 0.012
UCCUGGAUGUGAUUGCAUAGUAUUUAGUUA | 0.115 ± 0.015
UCCUGCUUCAGCUUGCAUUGUAUUUAGUUA | 0.218 ± 0.013

Sequence | pre-steady-state target cleavage rate
UCCUGGAUGAGCUUGCAUUGUAUUUAGUUA | 0.139 ± 0.013
UCCUGGAACAGCUUGCAAAGUAUAUAGUUA | 0.116 ± 0.013
UCCUCGUACAGCUUGCAAAGUAUUUAGUUA | 0.149 ± 0.01
UCCUGCUACAGCUUGCAAAGUAUUAAGUUA | 0.146 ± 0.019
UCCUGGAACAGCUUGCAUAGUAUAUUAGUUA | 0.247 ± 0.019
UCCUGGUAGAGCUUGGAUAGUAUUUAGUUA | 0.15 ± 0.0091
UCCUGGAUCAGCUUGCUUACUAUUUAGUUA | 0.0672 ± 0.0086
UCCUGGUUCAGCUUGCAUAGUAAUUAGUUA | 0.235 ± 0.024
UCCUGGAUGUGCUUGCAUAGUCUUUAGUUA | 0.0458 ± 0.011
UCCUCCUACAGCUUGCAUUGUAUUUUGUUA | 0.0994 ± 0.015
UCCUGGAUCAGGAUGCAUAGUAUUUAGUUA | 0.156 ± 0.012
UCCUGGAACAGCUUGCAUAGUCUUUAGUUA | 0.197 ± 0.016
UCCUCCUACAGCUUAGCAUAGUAUUUAGUUA | 0.314 ± 0.017
UCCUGGUACAGCUAGCAUAGUAUUUAGUAA | 0.201 ± 0.022
UCCUGGAUGAGCUUGCAUAGUAUUGAGUUA | 0.164 ± 0.036
UCCUGGAUGUCCGUGCAUAGUAUUUAGUUA | 0.0403 ± 0.011
UCCUGGAUGUGCUUGCAUAGUACUUAGUUA | 0.105 ± 0.022
UCCUCCUACAGCUUCGAUAGUAUUUAGUUA | 0.26 ± 0.017
UCCUGCUACAGCUUAGCAUAGUAUUUAGUUA | 0.276 ± 0.014
UCCUCCUACACGUUGCAUAGUAUUUAGUAA | 0.163 ± 0.022
